# From PubChem BioAssay (NCATS)
# Records with an inconclusive call do not appear. Activity calls are given as the source filed them. The call rests on the fitted dose curve; in most records, active means well fitted curve in the direction sought with a large enough effect; inconclusive means small, poorly fitted or top-dose-only effect, or another doubt; inactive means no such curve, though single readings can be large; an effect the other way counts as inactive or inconclusive.
# Key:
# PA-1 = experiment: Primary qHTS to identify gynecologic anti-cancer compounds using libraries of approved drugs and bioactive compounds (AID 1345084); details: Gynecologic cancer cell panel viability, ATPlite luminescence, 48 h; series mostly up to 57.5 µM; further: nearly all actives have a fitted effect of over 55% in size; further: potency means the concentration at half of the fitted maximal effect
# Outline: (§1)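 Cytotoxicity screen measuring ATP content by luciferase luminescence. Each compound is applied at five concentrations for 48 h at 37 C with 5% CO2.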
# Tov-21-G = experiment: as above; details: Gynecologic cancer cell panel viability, ATPlite luminescence, 48 h; series mostly up to 57.5 µM
# Outline: as §1
# Tov112D = experiment: as above; details: Gynecologic cancer cell panel viability, ATPlite luminescence, 48 h; series mostly up to 57.5 µM
# Outline: as §1
# [1] = qHTS assay to identify inhibitors of the type 1 interferon - major histocompatibility complex class I in skeletal muscle: Counter screen cell viability and HiBit confirmation (AID 1347412); details: iHSKM muscle cells + IFN-b, HiBiT or CellTiter-Glo, 24 h; for activity change, negative = inhibition: at 45.9 µM (top of the series); further: potency means the concentration at half of the fitted maximal effect; on all read-outs here: nearly all actives have a fitted effect of over 60% in size
# Outline: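 Human myoblast knock-in line, 4.0 ng/ml IFN-beta stimulation, 24 h compound treatment. Endpoints: HiBiT lytic luminescence (HLA-B level) and CellTiter Glo (ATP). Dosing 12 concentrations, 3-fold steps, 46 uM highest final.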
# SKOV3 = experiment: Primary qHTS to identify gynecologic anti-cancer compounds using libraries of approved drugs and bioactive compounds (AID 1345084); details: Gynecologic cancer cell panel viability, ATPlite luminescence, 48 h; series mostly up to 57.5 µM; further: nearly all actives have a fitted effect of over 55% in size; further: potency means the concentration at half of the fitted maximal effect
# Outline: as §1
# [2] = Drug repurposing screens with cells derived from glioblastoma tumor samples (AID 1345199); details: GBM patient neurospheres viability, ATP luminescence, 48 h; further: nearly all actives have a fitted effect of over 40% in size
# Outline: (§2)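 Primary testing used CD133+ neurospheres from four GBM patients, seven concentrations, 48 h exposure and ATP-based viability; confirmation added three slower-growing patient lines.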
# astro = experiment: as above; details: viability, ATP luminescence, 48 h; series mostly up to 45.9 µM
# Outline: as §2
# On the % scale 0 is the no-effect control and ±100 the full control effect.
structure (smiles),measurement,setting,value
Cc1cnc(Nc2ccc(F)cc2Cl)nc1-c1c[nH]c(C(=O)N[C@H](CO)c2cccc(Cl)c2)c1,Potency,PA-1,31.6 µM (active)
same,Potency,Tov-21-G,28.2 µM (active)
CC(C)c1cnn2c(NCc3ccccc3)cc(N[C@@H](CO)[C@H](O)CO)nc12,Potency,PA-1,1 µM (active)
same,Potency,Tov-21-G,1.58 µM (active)
same,Potency,Tov112D,3.16 µM (active)
same,Potency,[1]; HiBiT,0.157 µM (active)
same,"activity change, negative = inhibition",[1]; Viability,18.9% (inactive)
Nc1cccc(-c2cc3c(Oc4cccc(O)c4)ncnc3[nH]2)c1,Potency,SKOV3,3.98 µM (active)
C[C@@H]1COC(Nc2ccc3ncnc(Nc4ccc(OCc5nccs5)c(Cl)c4)c3c2)=N1,Potency,SKOV3,14.1 µM (active)
same,"activity change, negative = inhibition",[1]; Viability,-24% (inactive)
CC1COC2(CCN(c3nc(=O)c4cc(C(F)(F)F)cc([N+](=O)[O-])c4s3)CC2)O1 (centres undefined),Potency,PA-1,inactive
same,Potency,SKOV3,inactive
same,Potency,Tov112D,inactive
COc1cc2c(Oc3ccc4[nH]c(C)cc4c3F)ncnc2cc1OCCCN1CCCC1,Potency,PA-1,inactive
same,Potency,Tov112D,12.6 µM (active)
same,Potency,[1]; HiBiT,19.8 µM (active)
same,Potency,[1]; Viability,19.8 µM (active)
CC[C@@]1(O)C(=O)OCc2c1cc1n(c2=O)Cc2cc3cc(O)ccc3nc2-1,Potency,PA-1,0.282 µM (active)
same,Potency,Tov-21-G,3.55 µM (active)
same,Potency,Tov112D,0.0794 µM (active)
same,Potency,[1]; HiBiT,2.79 µM (active)
same,"activity change, negative = inhibition",[1]; Viability,8.39% (inactive)
Cc1cc(Nc2cc(CN3CCOCC3)c3nc(C)c(Cc4ccc(Cl)cc4F)n3n2)n[nH]1,Potency,PA-1,inactive
same,Potency,Tov112D,inactive
same,Potency,[1]; HiBiT,3.52 µM (active)
Fc1cc(-c2cccc3ncc(-c4cnn(C5CCNCC5)c4)nc23)cc(F)c1CN1CCOCC1,Potency,SKOV3,12.6 µM (active)
same,Potency,Tov-21-G,11.2 µM (active)
same,Potency,[1]; HiBiT,19.8 µM (active)
CC(C)c1nn(-c2c(Cl)cccc2Cl)c2nc(Cc3ccc(OCCO)cc3)[nH]c(=O)c12,Potency,PA-1,0.251 µM (active)
same,Potency,SKOV3,1.41 µM (active)
same,Potency,Tov112D,0.282 µM (active)
same,Potency,[1]; HiBiT,0.0352 µM (active)
same,"activity change, negative = inhibition",[1]; Viability,27.7% (inactive)
Cc1cc(N2CCOCC2)cc2[nH]c(-c3c(NC[C@@H](O)c4cccc(Cl)c4)cc[nH]c3=O)nc12,Potency,PA-1,14.1 µM (active)
same,Potency,SKOV3,14.1 µM (active)
same,Potency,[1]; HiBiT,6.25 µM (active)
C=CCn1c(=O)c2cnc(Nc3ccc(N4CCN(C)CC4)cc3)nc2n1-c1cccc(C(C)(C)O)n1,Potency,PA-1,1.58 µM (active)
same,Potency,SKOV3,0.447 µM (active)
same,Potency,Tov-21-G,0.631 µM (active)
same,Potency,Tov112D,2 µM (active)
NC1(Cc2ccc(Cl)cc2)CCN(c2ncnc3[nH]ccc23)CC1,Potency,PA-1,inactive
same,Potency,Tov112D,inactive
Nc1nc(Nc2ccc(S(N)(=O)=O)cc2)nn1C(=O)c1c(F)cccc1F,Potency,PA-1,28.2 µM (active)
same,Potency,SKOV3,inactive
same,Potency,[1]; HiBiT,2.49 µM (active)
same,"activity change, negative = inhibition",[1]; Viability,19% (inactive)
Cc1cc(Nc2nc(N[C@@H](C)c3ccc(F)cc3)c(C#N)cc2F)n[nH]1,Potency,PA-1,7.08 µM (active)
same,Potency,[1]; HiBiT,2.22 µM (active)
O=C(Nc1ncc(-c2cc(C(F)F)nn2-c2c(Cl)cccc2Cl)s1)C1CC1,Potency,PA-1,1.78 µM (active)
same,Potency,Tov-21-G,1.78 µM (active)
same,Potency,Tov112D,1.58 µM (active)
CNC(=O)c1cc(Oc2ccc(NC(=O)Nc3cc(C(C)(C)C)nn3-c3ccc4ncccc4c3)c(F)c2)ccn1,Potency,PA-1,20 µM (active)
same,Potency,Tov-21-G,28.2 µM (active)
same,Potency,[1]; HiBiT,3.94 µM (active)
same,"activity change, negative = inhibition",[1]; Viability,26.8% (inactive)
CNC(=O)c1nn(C)c2c1C(C)(C)Cc1cnc(Nc3ccc(N4CCN(C)CC4)cc3)nc1-2,Potency,PA-1,2.24 µM (active)
same,Potency,Tov112D,2.24 µM (active)
same,Potency,[1]; HiBiT,1.98 µM (active)
same,"activity change, negative = inhibition",[1]; Viability,28.9% (inactive)
CCCCOc1c(C(=O)c2c(F)cc(C)cc2F)cnc2n[nH]cc12,Potency,PA-1,7.94 µM (active)
same,Potency,SKOV3,inactive
COc1cc(C(C)C)c2c(c1)S(=O)(=O)N(COc1cc(=O)n3cccc(OCCN4CCCCC4)c3n1)C2=O,"activity change, negative = inhibition",[1]; Viability,-20.7% (inactive)
CC1(C)O[C@@H]2C[C@@H]3[C@H]4C[C@@H](F)C5=CC(=O)C=C[C@]5(C)[C@@]4(F)[C@@H](O)C[C@]3(C)[C@]2(C(=O)CO)O1,"activity, negative = cell killing","[2]; at 45.9 µM (top of the series), tumour line B",-7.89% (inactive)
same,"activity, negative = cell killing","[2]; at 45.9 µM (top of the series), tumour line D",-1.99% (inactive)
same,"activity, negative = cell killing","[2]; at 46 µM (top of the series), tumour line A",-7.12% (inactive)
same,"activity, negative = cell killing","[2]; at 46.1 µM (top of the series), tumour line C",2.95% (inactive)
same,Potency,astro,inactive
CN(c1ncccc1CNc1nc(Nc2ccc3c(c2)CC(=O)N3)ncc1C(F)(F)F)S(C)(=O)=O,Potency,[1]; HiBiT,4.97 µM (active)
same,"activity change, negative = inhibition",[1]; Viability,13.6% (inactive)
